From PubChem
Shown are actives, neighbours in structure and some others; about 8% of the full set was active somewhere.
FMDV inh: foot and mouth disease virus antiviral activity; 410,000 tested, 1.2% active; Potency, µM (titrated, usually from 57.9 µM), for the others: at the top dose activity change, negative = inhibition, most hits filed as inhibitors; FMDV antiviral cell-based qHTS; calls by dose curve; tested in HEK293T cells; note: read-out not given here; potency is the fitted concentration of half-maximal effect; % is set by controls: 0 for no effect and ±100 for the full control effect; nearly all actives have a fitted effect of over 45% in size
SARS PLpro yeast: inhibitors of SARS-CoV papain-like protease in yeast. S. cerevisiae expressing SARS-CoV PLpro, growth rescue. Potency, µM (doses to about 32.9 µM), inactives show top-dose activity, positive = growth rescue, usual class: activators. 330,000 tested, 0.19% active. AID 485353; calls by dose curve; note: potency is the fitted concentration of half-maximal effect; 0% is about no effect; nearly all actives have a fitted effect of over 55% in size
HCMV inh: human cytomegalovirus inhibition; AID 1259415; HFF cells, HCMV-luciferase reporter, 72 h; active compounds read low; activity change, negative = inhibition, % at 57.5 µM; 410,000 tested, 4.5% active; in the data active = activity change below about -60%; inconclusive = no clear call, values can overlap the other calls; inactive = above about -39%; note: % is set by controls: 0 for no effect and ±100 for the full control effect
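Cell-based, HFFs, 1000 cells/well, 16 h 37C; cpds in DMSO + HCMV-luc, MOI 1 PFU/cell; 72 h 37C; OneGlo luminescence after 5 min RT; norm. to buffer vs Salinomycin 10uM.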
HCV inh: inhibitors of hepatitis C virus infection; 340,000 tested, 3.4% active; Potency, µM (series often up to 41.8 µM), without a hit: top-dose activity change, negative = inhibition, usual class: inhibitors; Huh7.5.1 HCVcc-Cre infection, luciferase reporter, 44 h; active = well fitted inhibition curve with a large enough effect; inconclusive = small, poorly fitted or top-dose-only effect, or another doubt; inactive = no such curve, though single readings can be large or run the other way; note: potency is the fitted concentration of half-maximal effect; % is set by controls: 0 for no effect and ±100 for the full control effect
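After 44 h co-culture of compound, cells and HCVcc-Cre (~0.5 moi), substrate is added for 15 min at room temperature and luciferase measured over 15 sec. Cells were seeded at 1,000/well and pre-cultured 4 h.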
LASV entry inh: inhibitors of Lassa virus binding or cell entry. Lassa virus pseudotype entry inhibition, cell reporter. Potency, µM (series often up to 37.9 µM), for inactives: at the top dose activity change, negative = inhibition, most hits filed as inhibitors. 300,000 tested, 1.2% active. AID 540256; calls by dose curve; tested in HEK293 cells; note: potency is the fitted concentration of half-maximal effect; % is set by controls: 0 for no effect and ±100 for the full control effect; nearly all actives have a fitted effect of over 50% in size
Marburg entry inh: inhibitors of Marburg virus binding or cell entry. 300,000 tested, 1.8% active. AID 540276. Marburg virus pseudotyped entry inhibition, cell reporter. Potency, µM (titrated, usually from 37.8 µM), for the others: top-dose activity change, negative = inhibition, actives largely listed as inhibitors; calls by dose curve; tested in HEK293 cells; note: potency is the fitted concentration of half-maximal effect; % is set by controls: 0 for no effect and ±100 for the full control effect
Numbers without * were called inactive; ? = inconclusive; / = not tested or not shown; [ ] = another dose, or the depositor's remark.

SMILES | FMDV inh | SARS PLpro yeast | HCMV inh | HCV inh | LASV entry inh | Marburg entry inh
Cc1ccc(Sc2cc(C(=O)NCCCN(C)C)c3ccccc3n2)cc1 | -2.4% | -0.2% | -39.1 | ? | ? | ?
CN(C)c1ccc(CC(=O)N2CCCC(c3cc(C(=O)Nc4ccc(C(C)(C)C)cc4)no3)C2)cc1 (stereo not drawn) | 17.8µM* | / | -74.9* | / | / | /
CCOC(=O)Cc1csc(NC(=O)c2c(-c3ccccc3)noc2C)n1 | -8.8% | 0.9% | -32.7 | -19.2% | 1.9% | 7.0%
CC1=C(C)/C(=N\OS(=O)(=O)c2ccccc2)C=CC1=O | 11.2µM* | -49.7% | / | 12.6µM* | ? | 7.94µM*
CCOc1cccc(C(=O)Nc2ccc(-c3nc4ncccc4o3)cc2C)c1 | -12.6% | / | -15.6 | / | -14.8%[46.1 µM] | /
Nc1cc(OC(=O)c2ccco2)nn1S(=O)(=O)c1ccc(F)cc1 | 1.5% | -11.7% | -21.7 | -22.6% | 3.4% | 1.6%
NC(=O)C1CCN(c2ccc(C(F)(F)F)cn2)CC1 | 22.6% | 3.3% | 19.7 | 14.4% | / | 1.4%[46.1 µM]
COC(=O)c1ccc(/C=C/c2ccc3cccc(OC)c3n2)cc1 | ? | -21.7% | 0.0 | 8.4% | -1.2% | -29.4%
COCCCNC(=O)c1cc(Sc2ccc(F)cc2)nc2ccccc12 | -21.3% | 13.2% | -60.9* | ? | -8.2% | -15.3%
CCn1nc(C)c(CN2CCCCC2C(=O)Nc2ccc(Oc3cccnc3)cc2)c1C (stereo not drawn) | ? | -5.8% | / | 11.2µM* | 4.3% | -28.5%
COc1cc(OC)cc(N2C(=O)N(Cc3ccc(C(C)(C)C)cc3)c3ccccc3S2(=O)=O)c1 | 0.0% | / | ? | / | -25.2%[46.1 µM] | /
CCC(Sc1nnc(C)n2c1cc1occc12)C(=O)Nc1ccccc1OC (stereo not drawn) | 0.0% | / | -21.9 | / | 9.2%[46.1 µM] | /
O=C(COc1ccccc1F)Nc1ccc2nc(SCC(=O)N3CCCC3)sc2c1 | ? | / | -63.4* | / | 2.7%[46.1 µM] | ?
O=C(C1CCCN(S(=O)(=O)c2cccc3nsnc23)C1)N1CCc2ccccc21 (stereo not drawn) | 25.1µM* | -13.8% | -10.7 | ? | -2.3% | -17.4%
CCCCc1nc2c(c3c1C[C@H](C)OC3)CN(C(=O)c1ccco1)CC2 | / | / | / | / | / | 3.0%[14.2 µM]
COc1ccc(Nc2nc(N)c([N+](=O)[O-])c(NC3CCCCC3)n2)cc1 | ? | -3.5% | ? | 11.2µM* | ? | ?
COc1ccc(-c2coc3cc4oc(=O)c5ccccc5c4cc23)cc1F | -16.1% | 9.2% | -84.5* | ? | ? | -1.5%
Cc1cc(N2CCN(c3ccccc3)CC2)n2cnnc2n1 | 0.0% | / | -32.1 | / | 4.2%[46.1 µM] | 2.3%[46.1 µM]
O=C(Nc1cccnc1)c1ccccc1-c1nc(-c2ccccc2F)no1 | 6.0% | 2.8% | -12.6 | ? | 12.6% | ?
CC(=O)c1ccccc1NC(=O)COC(=O)/C(=C/c1ccccc1)n1nnnc1C | 22.4µM* | -3.9% | 0.4 | -2.9% | ? | ?
COc1ccc2cc(CNc3ccc(OC)c(OC)c3)c(=O)n(CC(=O)Nc3ccc(C)cc3)c2c1 | -16.7% | / | -18.9 | / | 0.0%[46.1 µM] | /
COC(CNC(=O)c1cccnc1)OC | -6.4% | -0.6% | -61.7* | 8.6% | / | /
Cc1cnc(CNc2ncnc3ccc(-c4ccc(N(C)C)cc4)cc23)cn1 | -6.9% | / | / | / | / | /
COc1ccc(/C=C2/N=C(SCC(=O)Nc3cc(C)on3)N(c3ccccc3)C2=O)cc1 | -11.7% | 14.8% | -6.3 | 4.9% | -14.4% | -2.7%
COc1ccc(C)cc1N(C(=O)c1ccccc1)c1nc2ccccc2s1 | -24.0% | -27.4% | -23.6 | 15.8µM* | 0.1% | ?
SMILES | FMDV inh | SARS PLpro yeast | HCMV inh | HCV inh | LASV entry inh | Marburg entry inh
COc1ccccc1CNC(=O)Cn1cc2c(n1)-c1c(oc(C(=O)N3CCOCC3)c1C)CC2 | ? | / | ? | / | -9.3%[46.1 µM] | /
CC1=C(/C=C/C(C)=C/C=C/C(C)=C/C(=O)O)C(C)(C)CCC1O (stereo not drawn) | -22.3% | / | / | / | / | /
O=C1C=C(NCCN2CCOCC2)C(=O)c2cnccc21 | / | -51.6% | / | ? | ? | 2.91µM*
CC(=O)O[C@H](C(=O)O[C@@H]1C[C@@H](CCC[C@H]2O[C@H](C(=O)OC(C)C)CC[C@@H]2C)O[C@@H](CC#N)C1)c1ccccc1 | / | / | / | / | / | 6.9%[14.2 µM]
C[C@@H]1C[C@H]2CC(=O)N3[C@H](CC(=O)N2[C@H]1c1ccccc1)C[C@@H](C)[C@@H]3c1ccccc1 | / | / | / | / | / | 15.2%[14.2 µM]
CCOC(=O)[C@]12Cc3cc(C)ccc3[C@H]1N(CCC(=O)OC)C(=O)c1cc(OC)ccc12 | 31.6µM* | / | -108.9* | / | / | /
Cc1cc(NC(=O)c2cc(-c3cccc(Cl)c3)on2)nn1Cc1ccc(Cl)cc1 | ? | / | -80.4* | / | 9.7%[46.1 µM] | -19.7%[46.1 µM]
COc1cc(/C=N\Nc2nc3ccccc3[nH]2)cc(OC)c1OC | -18.3% | 5.2% | 50.0 | ? | -6.9% | 12.6µM*
COc1ccccc1/C=C/C1(C(=O)NC2CCCC2)CC(=O)N1c1ccc(C)cc1 (stereo not drawn) | -20.7% | 1.1% | -98.4* | ? | -27.5% | ?
CCOC(=O)C1=C(CN2CCC(C)CC2)NC(=O)NC1c1ccc(F)cc1 (stereo not drawn) | -27.0% | / | -3.0 | / | -9.5%[46.1 µM] | /
N#CC1=C(N)Oc2c(ccc3cccnc23)C1c1ccccc1 (stereo not drawn) | ? | 0.3% | -25.1 | ? | / | /
COc1cc(-c2nc3oc4ccccc4c(=O)c3c(=O)n2Cc2ccco2)cc(OC)c1OC | 0.0% | -22.1% | -10.6 | -16.0% | 6.31µM* | 7.94µM*
O=C1C(Cl)=C(N2CCCCC2)C(=O)C(Cl)=C1c1cnc(N2CCCCC2)s1 | -2.5% | -6.2% | / | ? | 11.6µM* | ?
CCOc1ccc(-c2csc(/C(C#N)=C\c3ccc(O)c([N+](=O)[O-])c3)n2)cc1 | 22.4µM* | 25.0% | -29.6 | ? | ? | ?
Cc1ccc2c(c1N)C(=O)c1ccccc1C2=O | 18.5% | 0.0% | 191.3 | -19.5% | / | /
CCOC(=O)C1=C(C)NC(=S)NC1c1ccc(-c2cccc(Cl)c2C)o1 (stereo not drawn) | ? | 5.9% | -9.2 | 6.31µM* | ? | ?
COc1ccc(OC(F)(F)F)cc1CC1(C)C(=O)Nc2ccc(-c3ccsc3)cc21 (stereo not drawn) | 0.0% | / | -82.0* | / | / | /
Cc1cc(C(=O)N2CCN(c3cccc(Cl)c3)CC2)c(C)o1 | ? | 4.1% | -1.2 | ? | ? | 6.31µM*
